# The campaign covered roughly 68,000 compounds. About 2,700 (4%) showed an effect of 50% or more. The full list was thinned out, with strong results kept by preference.
# Test system: Plasmodium berghei
# Assay: Screen against P. berghei liver stage (PbLuc), transformed with Luciferase, at 2uM
# Type: functional, HepG2
# Details: tested at 2 uM
row,Compound,INHIBITION [%]
1,Clc1ccccc1-c1nnc(CNCCn2cccn2)o1,49.35
2,Cc1ccc(-n2cnnn2)cc1NCC(=O)Nc1cc(F)ccc1F,19.95
3,CN(C)C(=O)c1cccnc1SCc1ccccc1Cl,17.31
4,O=C(Cc1ccccn1)N1CCCC(c2nccn2CC2CCC2)C1 (configuration not stated),54.47
5,CN(Cc1ccon1)C(=O)CN1C(=O)OC(C)(C)C1=O,70.76
6,CN(C)C(=O)CO[C@H]1CN(Cc2ccc(F)cc2)[C@@H]2CCCO[C@H]12,-84.27
7,CNC(=O)CN1CCOCC12CCN(C(=O)c1ccccc1)CC2,-41.11
8,CCN(CC)S(=O)(=O)NCC(O)c1c(Cl)cccc1Cl (configuration not stated),51
9,Cc1nc2ccc(C(=O)N3CCN(CCO)[C@@H]4CS(=O)(=O)C[C@@H]43)cc2o1,-85.34
10,CCCOc1ccc(CNC(=O)N2CCC(C(N)=O)C2)cc1 (configuration not stated),76.69
11,CC(C)=CCS(=O)(=O)Cc1ccn(-c2cccc(F)c2)n1,58.14
12,Cc1cc(C)c(CNC(=O)NCCOc2ccc3c(c2)CCC3)c(=O)[nH]1,14.11
13,CC(O)CN1CCC(CN(C)Cc2cc(F)cc3cccnc23)CC1 (configuration not stated),-0.44
14,Cc1cccc(CN2CCc3[nH]nc(C(=O)N4CCNC(=O)C4)c3C2)n1,25.04
15,CCc1ccc(C(C)NC(=O)N2CCC(n3cncn3)CC2)cc1 (configuration not stated),38.06
16,COc1cc(C)c(S(=O)(=O)CC(=O)N(C)C2CC2)cc1OC,51.87
17,Cc1nc(N2CCN(C(=O)C3CCCC3)CC2)c2c(n1)c(C)nn2C,-36.89
18,Cc1ccncc1CN1CCOCC1c1[nH]ncc1C (configuration not stated),5.01
19,CN(CCc1ccccn1)CCc1nccs1,15.84
20,CCS(=O)(=O)c1ccc(N2CCC(NC(C)=O)CC2)cc1,-0.54
21,O=C(c1ccc(-n2ccnc2)cc1)N1CCCC(n2ccnc2)C1 (configuration not stated),28.87
22,CCOc1ncccc1NC(=O)N1CCN(c2cccc(C)c2C)CC1,30.91
23,CC(C)c1nn(C)c(Cl)c1CNCc1ccc2c(c1)OCCO2,8.37

row,Compound,INHIBITION [%]
1,O=C(COC1CCCCC1)N1CCCC(n2ccnc2)C1 (configuration not stated),-0.13
2,CC(C)n1ccnc1CN1CCCN(C(=O)c2cscn2)CC1,-28.58
3,CNC(=O)[C@@]12CCO[C@@H]1CCN(Cc1ccc3c(c1)OCO3)C2,39.02
4,CCCn1c(O)nnc1SCC1OCCc2ccccc21 (configuration not stated),-10.86
5,c1ccc2nc(CN3CCCC3c3noc(C4CC4)n3)ccc2c1 (configuration not stated),0.74
6,O=C(CCc1cccc(F)c1F)N1CCCC(n2cncn2)C1 (configuration not stated),-19.35
7,O=C(NCC(F)(F)F)c1ccncc1,8.22
8,O=C(NCc1nnc2ccccn12)N1CCOC(c2ccsc2)C1 (configuration not stated),63.39
9,COc1cccc2c1OCC(C(=O)NCCCn1nc(C)c(Cl)c1C)C2 (configuration not stated),50.59
10,CCS(=O)(=O)N1CCc2c(CN(C)Cc3ccco3)cncc2C1,-21.1
11,O=C(CN1CC(n2cccn2)C1)NCCc1c[nH]c2ccccc12,25.74
12,CC(Cn1cccn1)NC(=O)NCc1cccnc1OC1CCCC1 (configuration not stated),39.32
13,COc1cc(Cl)ccc1CNC(=O)N1CCC(n2cncn2)CC1,70.27
14,CCN(C(=O)CS(=O)(=O)c1cc(OC)c(OC)cc1C)C1CC1,35.41
15,COCCN1CCC(c2nc3cc(C)ccc3[nH]2)CC1,8.33
16,CN(Cc1cc(Br)cn1C)C(=O)c1cscn1,30.06
17,c1cncc(COCC2CN(Cc3ccsc3)Cc3ccnn3C2)c1 (configuration not stated),-10.99
18,Cc1ccc(CN2C[C@@H](OCc3ccccn3)[C@H]3COC[C@H]32)o1,-4.92
19,COc1cccc(C2CC(=O)Nc3nc(N4CCCCC4)sc32)c1OC (configuration not stated),-18.15
20,Cc1cc(C)n(CCNCc2cc(-c3ccccc3)c[nH]c2=O)n1,24.26
21,COc1ccc(C[C@H]2CN(C(=O)c3ccc(C)nc3)CC[C@@H]2OC)cc1,15.57
22,COc1ccccc1CN1C[C@@H](F)[C@@H](OCc2nc3ncccc3[nH]2)C1,55.57
23,COc1ccc(C(=O)NC(CC(=O)O)c2cccs2)c(OC)c1 (configuration not stated),7.01

row,Compound,INHIBITION [%]
1,CC(c1nc(C2CC2)no1)N1CCN(Cc2ccsc2)CC1 (configuration not stated),5.72
2,Clc1cnccc1NCc1cccc(COC2CCOCC2)c1,68.73
3,O=C(N[C@H]1CN2CCC1CC2)c1cc(Cn2cnc3ccccc32)[nH]n1,48.93
4,Nc1nc(C2CCN(C(=O)c3cncs3)CC2)cs1,0.14
5,CCN1CCOC(CNCc2ccc(C)s2)C1 (configuration not stated),-19.02
6,COCCO[C@@H]1C[C@H]2CN(C(=O)c3cnccn3)CCN2C1,-1.27
7,Cc1nc(C(C)C)sc1C(=O)N(C)Cc1cnn(C)c1,-35.11
8,O=C(NCC1CCC2(CCNCC2)O1)C1CC1 (configuration not stated),24.36
9,Cc1cccc(CN2CCC3(CCCN(C(=O)CN(C)C)C3)C2=O)n1 (configuration not stated),28.95
10,O=C(CN1CCN(c2ncccn2)[C@@H]2CS(=O)(=O)C[C@@H]21)N1CCCCC1,14.19
11,COCCS(=O)(=O)Nc1ccc(-n2cncn2)c(F)c1,3.33
12,Cc1cc(C)n(NC(=O)c2ccc(Cl)cc2Cl)c(=O)c1,-3.05
13,COc1cccc(S(=O)(=O)Cc2cc(C)on2)c1,57.59
14,CCc1cc(CNC(=O)N(C2CC2)C(C)c2ccco2)on1 (configuration not stated),-27.89
15,CNc1nc(C(=O)NCC2CCOc3ccccc3C2)cs1 (configuration not stated),76.82
16,NC(=O)Cn1c(SCc2noc(-c3ccsc3)n2)nnc1C1CC1,-2.44
17,Cc1cn(CCn2ccnc2-c2sccc2C)nn1,59.08
18,CC(C)c1ccc(CN2CCC3(CCCN(c4nncs4)C3)C2)cc1 (configuration not stated),5.52
19,CC(C)CN1CC2(CCN(C(=O)c3nc4ncccn4n3)CC2)CC1=O,-47.52
20,O=C(c1ccccc1-c1ccccc1)N1C[C@@H]2CNC[C@]2(C(=O)O)C1,19.13
21,Cc1cnn(C2CN(CC(=O)N(C)Cc3ccc(C)o3)C2)c1,62.51
